# Lassa entry inh: blocks Lassa virus binding to or entry into cells; actives 1.2% (n = 300,000); AID 540256; Lassa virus pseudotype entry inhibition, cell reporter; Potency, µM (highest dose often 37.9 µM), for inactives: at the highest dose activity change, negative = inhibition, most hits filed as inhibitors; calls by dose curve; tested in HEK293 cells; note: potency is the fitted concentration of half-maximal effect; nearly all actives have a fitted effect of over 50% in size
# HCV inh: HCV inhibition; Huh7.5.1 HCVcc-Cre infection, luciferase reporter, 44 h; Potency, µM (titrated, usually from 41.8 µM), for inactives: top-dose activity change, negative = inhibition, usual class: inhibitors; actives 3.4% (n = 340,000); active = well fitted inhibition curve with a large enough effect; inconclusive = small, poorly fitted or top-dose-only effect, or another doubt; inactive = no such curve, though single readings can be large or run the other way; note: potency is the fitted concentration of half-maximal effect
#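 Infectious HCV cell culture screen: compound-treated cells (1,000/well, pre-plated 4 h) are infected with HCVcc-Cre at roughly 0.5 moi and grown 44 h. Infection is quantified by luciferase signal after 15 min substrate incubation at room temperature.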
# Marburg entry inh: blocks Marburg virus binding to or entry into cells | Potency, µM (titrated, usually from 37.8 µM), for the others: top-dose activity change, negative = inhibition, actives largely listed as inhibitors | Marburg virus pseudotyped entry inhibition, cell reporter | AID 540276 | actives 1.8% (n = 300,000); calls by dose curve; tested in HEK293 cells; note: potency is the fitted concentration of half-maximal effect
# FMDV antiviral: antivirals against foot and mouth disease virus; FMDV antiviral cell-based qHTS; Potency, µM (highest dose often 57.9 µM), for inactives: at the highest dose activity change, negative = inhibition, actives largely listed as inhibitors; actives 1.2% (n = 410,000); AID 1159524; calls by dose curve; tested in HEK293T cells; note: read-out not given here; potency is the fitted concentration of half-maximal effect; nearly all actives have a fitted effect of over 45% in size
# HCMV inh: human cytomegalovirus inhibition. HFF cells, HCMV-luciferase reporter, 72 h; hits give low values. activity change, negative = inhibition, % at 57.5 µM. actives 4.5% (n = 410,000). AID 1259415; in the data active = activity change below about -60%; inconclusive = no clear call, values can overlap the other calls; inactive = above about -39%
#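 Inhibition of viral replication was scored as loss of reporter luminescence in HFFs infected with HCMV-luciferase (MOI 1 PFU/cell) for 72 h; compounds tested at 2 doses, normalized to buffer and Salinomycin controls.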
# The depositor's hits bear a star; u = inconclusive; x = no result shown; [ ] = another dose, or the depositor's remark. Sampled rows, rich in hits. Any-hit rate of the full collection: about 7.9%. % is set by controls: 0 for no effect and ±100 for the full control effect.
SMILES,Lassa entry inh,HCV inh,Marburg entry inh,FMDV antiviral,HCMV inh
CCCCC(C)n1[nH]c(=O)c2c(C)cc(C)nc21 (configuration not stated),u,-3%,7%,-20%,-38
COc1ccc(N=C2S/C(=C\c3cc(C)n(C)c3C)C(=O)N2CC(C)C)cc1,-8%,10µM*,-25%,-19%,31
COC(=O)c1ccc2c(=O)n(CCCCCC(=O)N3CCN(c4ccccc4)CC3)c(=O)[nH]c2c1,u,10µM*,u,11µM*,-29
Clc1ccc(CSc2nnc(-c3ccncc3)o2)cc1,-1%,u,3%,-23%,-70*
CCN(CC)Cc1ccc(Nc2nccc(-c3cnn4ncccc34)n2)cc1,0.04µM*,x,x,x,x
COc1ccc(C=CC(O)CCN2CCC3CCC(C3)C2)cc1 (configuration not stated),-11%[46.1 µM],-10%,u,-8%,-66*
COc1ccccc1CNC(=O)c1ccc2[nH]c(C)c(C)c2c1,u,x,x,3%,62
CC(C)(C)n1nc2c(c1NC(=O)c1ccc([N+](=O)[O-])cc1)CS(=O)(=O)C2,5%[46.1 µM],20%,17%[46.1 µM],-8%,-2
O=C(NCCCN1CCOCC1)c1ccc2c(=O)n(-c3ccc(F)c(Cl)c3)c(=S)[nH]c2c1,-7%,u,u,-27%,-37
CCCC(=O)N1c2ncnn2C2(CCCCC2)[C@@H]2CCCC[C@@H]21,-5%[46.1 µM],x,-29%[46.1 µM],-15%,-7
O=C(NCc1ccncc1)c1nc(-c2ccc(C(F)(F)F)cc2)no1,-8%,u,10%[46.1 µM],u,-79*
Cc1oc2ccc(O)c(CN(C)Cc3ccccc3)c2c1C(=O)Nc1ccccc1,u,x,u,-25%,-81*
COC1=C(Nc2ccc(O)cc2)C(=O)c2ccccc2C1=O,u,u,u,-9%,-14
N#C/C(=N/O)c1nc(-c2ccccc2)cs1,x,x,15%,x,x
Cc1ccc(S(=O)(=O)N2CCOCC2)cc1NC(=O)COC(=O)CSc1ccc(Br)cc1C,3%,10%,4%,2%,-96*
CCCCC(=O)NC(c1ccc(OC)cc1)c1ccc2cccnc2c1O (configuration not stated),x,x,x,-19%,-98*
O=C(OCc1ccccc1)N1CCC2CC1c1ccc(N3CCN(Cc4ccc5c(c4)OCO5)CC3)cc12 (configuration not stated),x,x,x,-22%,-30
Cc1c(Cl)cccc1NC(=O)COC(=O)c1c2c(nc3ccccc13)CCN(Cc1ccccc1)C2,u,u,2.6µM*,u,101
COc1cc(/C=C2/C(=O)CNC2=O)ccc1O,u,13%,4%,-7%,57
O=C(/C(=C\c1ccccc1)c1nc2ccccc2[nH]1)c1ccc(Cl)cc1,u,u,u,u,-87*
COCCCC1CCN(C(=O)C2CCC(=O)N(CC3CCCCC3)C2)CC1 (configuration not stated),2%,x,-1%,-10%,4
Cc1ccccc1N1CCN(CCCN2C(=O)CC(=C(c3ccccc3)c3ccccc3)C2=O)CC1,1%,u,-13%,-18%,19
CC(NC(N)=O)C(=O)Nc1ccc(Cl)c(S(=O)(=O)Nc2ccc(Cl)cc2)c1 (configuration not stated),x,19%,x,46%,-5
Cn1c(=O)c2cc(C(=O)NC3CCCCCC3)sc2c2ccccc21,-16%[46.1 µM],x,-3%[46.1 µM],-18%,-81*
O=c1cc2oc3cc(O)c(O)cc3c(-c3ccccc3O)c-2cc1O,x,-27%,x,0%,x
SMILES,Lassa entry inh,HCV inh,Marburg entry inh,FMDV antiviral,HCMV inh
OCCN1CCN(C(c2cccs2)c2ccc3cccnc3c2O)CC1 (configuration not stated),x,x,0%,x,x
COC(=O)C1=C(C)N(CCCC(=O)O)C(=O)NC1c1cccc(Cl)c1Cl (configuration not stated),x,30%,x,-23%,10
O=C(CCC(=O)N1CCN(S(=O)(=O)c2ccc([N+](=O)[O-])cc2)CC1)N1CCOCC1,-5%[46.1 µM],4%,15%,-11%,-22
COc1ccc(CN(C)CC(=O)Nc2sc3c(c2C#N)CCC3)cc1OC,x,11µM*,x,-6%,10
Cc1cccc2c1-c1sc(C(=O)NCCc3ccc(Cl)cc3)cc1CO2,x,x,-24%[46.1 µM],0%,-87*
CCOc1ccccc1C(=O)Nc1cccc(-c2ccc3nncn3n2)c1,u,u,7.1µM*,-29%,u
COc1ccc(N(Cc2cccs2)C(=O)c2ccc(OC)c(Cl)c2)cc1,-23%[46.1 µM],x,u,-5%,-91*
COc1cccc(C(C(=O)NC(C)(C)C)N(Cc2ccc(C)cc2)C(=O)CCC(=O)Nc2cc(C)on2)c1OC (configuration not stated),u,11µM*,u,u,-16
O=C(CCl)N(Cc1cc(=O)[nH]c2ccccc12)c1ccccc1,x,u,3%,14µM*,-100*
CN(C)S(=O)(=O)c1ccc(Cl)c(NC(=O)CN2CCCCCC2)c1,-8%,-17%,-13%[46.1 µM],-17%,u
COc1ccc2nc(C)cc(Nc3ccc(C)cc3)c2c1,u,u,u,-16%,-23
O=C(Nc1c2c(nn1-c1cccc(Cl)c1)CS(=O)(=O)C2)c1ccc2c(c1)OCO2,x,-7%,x,-6%,-36
Oc1c(Cl)cc(CN2CCOCC2)c2cccnc12,x,2.5µM*,x,-25%,-99*
O=C(Cn1nc2ccccc2n1)N1CCOc2ccc(CN3CCc4sccc4C3)cc2C1,x,x,x,-3%,x
CCN(CCCNc1ncnc2nc[nH]c12)c1cccc(C)c1,x,u,x,u,-76*
Cc1ccc2c(=O)c3ccccc3n(CCCN)c2c1C,x,x,x,0%,x
COc1ccc2nc(C)cc(Nc3ccc(N4CCN(C)CC4)cc3)c2c1,x,10µM*,x,-10%,-102*
CC(=O)c1ccccc1NC(C(=O)NC(C)(C)CC(C)(C)C)C1CC1 (configuration not stated),x,x,x,x,-13
COc1ccccc1-c1nnc2sc(C3CCCCC3)nn12,u,-13%,u,u,u
COc1ccc(CN2CCN(C(C)C(=O)NC(C)c3ccc(F)cc3)CC2)cc1F (configuration not stated),-10%[46.1 µM],-28%,u,-14%,u
CC(=O)c1cccc(NC(=O)C(C)OC(=O)CCCN=C2NS(=O)(=O)c3ccccc32)c1 (configuration not stated),17%,-25%,8%,12%,-11
Cc1cc(O)cc(O)c1C(=O)OC1(C)C(=O)C=C2C=C(C=CC(=O)O)OC=C2C1=O (configuration not stated),u,x,-31%[14.2 µM],x,x
COc1ccccc1NC(=O)CSc1nnc2c3ccccc3n(C(C)C)c2n1,u,x,u,u,-61*
O=C(Nc1ccc(Cl)c(S(=O)(=O)N2CCOCC2)c1)c1ccccn1,-17%[46.1 µM],-29%,u,-19%,-17
CCCS(=O)(=O)NC(=O)C1(C)CCN(C(=O)c2ccc(OC(F)F)cc2)C1 (configuration not stated),x,x,x,-21%,6

# Source: PubChem (National Center for Advancing Translational Sciences (NCATS))
